Data from PubChem BioAssay (NCI).
The panel holds about 79,000 compounds, 15% with a hit somewhere; the sample as a whole holds those more often. The source made the active and inactive calls. No stated cut-off is given here; in the data, active means growth inhibition above about 70%; inactive means the rest.

Legend:
[1] = NCI Yeast Anticancer Drug Screen. Data for the rad52 strain (AID 147);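 further: 0% = growth of vehicle-treated control cultures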; details: S. cerevisiae rad52 mutant growth inhibition, stronger effect = higher value
Outline: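 Genetically altered yeast (DNA damage repair defect) treated with compound; inhibition calculated relative to vehicle.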

[2] = NCI Yeast Anticancer Drug Screen. Data for the wt1 strain (AID 149);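 further: 0% = growth of vehicle-treated wt1 cultures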; details: S. cerevisiae wt1 strain (SPY 50644) growth inhibition, stronger effect = higher value
Outline: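 Measured: growth of wt1 yeast under compound versus vehicle treatment, reported as inhibition.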

[3] = NCI Yeast Anticancer Drug Screen. Data for the rad50EPP+ strain (AID 151);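 further: 0% = growth of vehicle-treated control cultures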; details: S. cerevisiae rad50 mutant strain, stronger effect = higher value
Outline: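 Strain rad50EPP+; compound exposure; % growth inhibition vs vehicle.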

[4] = NCI Yeast Anticancer Drug Screen. Data for the mgt1 strain (AID 153); details: S. cerevisiae mgt1 mutant growth inhibition, stronger effect = higher value
Outline: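 Read-out: yeast growth inhibition vs vehicle control. Strain mgt1, drawn from a panel altered in DNA damage repair or cell cycle control.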

[5] = NCI Yeast Anticancer Drug Screen. Data for the rad50 strain (AID 155);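 further: 0% = growth of vehicle-only cultures of the same strain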; details: S. cerevisiae rad50 strain growth inhibition, stronger effect = higher value
Outline: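 Growth of the mutant yeast was measured after compound exposure and referenced to vehicle-treated cultures.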

[6] = NCI Yeast Anticancer Drug Screen. Data for the mec2-1 strain (AID 157); details: S. cerevisiae mec2-1 strain, stronger effect = higher value
Outline: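 Cells of the genetically defined mec2-1 yeast strain are incubated with test compound. Inhibition of growth is calculated against vehicle-treated controls.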

[7] = NCI Yeast Anticancer Drug Screen. Data for the rad14 strain (AID 159);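 further: 0% = growth of vehicle-treated control cultures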; details: S. cerevisiae rad14 strain growth inhibition, stronger effect = higher value
Outline: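 Here, inhibition of yeast growth was measured after compound exposure, using a strain with a genetic defect in DNA damage repair and vehicle-treated cultures as the reference.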

[8] = NCI Yeast Anticancer Drug Screen. Data for the sgs1 mgt1 strain (AID 161);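 further: 0% = growth of cultures given vehicle only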; details: S. cerevisiae sgs1 mgt1 strain, stronger effect = higher value
Outline: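 Genetically altered yeast, compound exposure, growth inhibition relative to vehicle.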

[9] = NCI Yeast Anticancer Drug Screen. Data for the CLN2oe strain (AID 163);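 further: 0% = growth of vehicle-only control cultures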; details: S. cerevisiae CLN2oe strain, stronger effect = higher value
Outline: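 Strain altered in cell-cycle control, incubated with compound; growth compared to solvent-treated controls.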

[10] = NCI Yeast Anticancer Drug Screen. Data for the cln2 rad14 strain (AID 165);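 further: 0% = growth equal to vehicle treated cultures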; details: S. cerevisiae cln2 rad14 strain, stronger effect = higher value
Outline: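 The screen exposed genetically defined yeast (cln2 rad14) to test compounds and scored growth inhibition relative to vehicle-treated controls.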

[11] = NCI Yeast Anticancer Drug Screen. Data for the bub3 strain (AID 167); details: S. cerevisiae bub3 mutant strain, stronger effect = higher value
Outline: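 Whole-cell yeast assay. The mutant strain was incubated with compounds, and growth inhibition was determined by comparison with vehicle-treated cells.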

[12] = NCI Yeast Anticancer Drug Screen. Data for the wt2 strain (AID 169);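 further: 0% = growth of vehicle-treated yeast cultures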; details: S. cerevisiae wt2 strain growth inhibition, stronger effect = higher value
Outline: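 Steps: yeast strain treated with compound; growth recorded; inhibition calculated relative to cultures given vehicle alone.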

[13] = NCI Yeast Anticancer Drug Screen. Data for the mlh1 strain (AID 171);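 further: 0% = growth of vehicle-treated control cultures of the same strain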; details: S. cerevisiae mlh1 strain growth inhibition, stronger effect = higher value
Outline: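 Yeast screen: mutant strain plus compound, growth scored against vehicle control wells.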

[14] = NCI Yeast Anticancer Drug Screen. Data for the mlh1 rad18 strain (AID 175); details: S. cerevisiae mlh1 rad18 strain growth inhibition, stronger effect = higher value
Outline: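 Compound-treated yeast growth, normalised to vehicle controls. Strain bears defined DNA repair mutations.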

[15] = NCI Yeast Anticancer Drug Screen. Data for the rad18 strain (AID 177); details: S. cerevisiae rad18 mutant growth inhibition, stronger effect = higher value
Outline: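 Inhibition values reflect reduced yeast growth compared with vehicle-treated controls, using a strain engineered with a DNA damage repair defect.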

[16] = NCI Yeast Anticancer Drug Screen. Data for the sgs1 strain (AID 173);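 further: 0% = growth of vehicle-only control cultures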; details: S. cerevisiae sgs1 mutant, stronger effect = higher value
Outline: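 Inhibition of yeast growth served as the measure. The mutant strain was treated with each compound, and growth was normalised to cultures receiving vehicle alone.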

[17] = at 5.0 µM (retest, dose inferred, filed as 0.5)
[18] = at 50.0 µM (retest, dose inferred, filed as 5.0)

Measured: growth inhibition

O=C(Nc1ccc(Cl)cc1)Nc1nnc2nc(C(C(=O)c3cccc([N+](=O)[O-])c3Cl)c3nc4nnc(NC(=O)Nc5ccc(Cl)cc5)n4[nH]c3=O)c(=O)[nH]n12
active: [5]; at 50.0 µM 99.5% | [6]; at 50.0 µM 99.5% | [8]; at 50.0 µM 99% | [10]; at 50.0 µM 99.2% | [11]; at 50.0 µM 99.5% | [14]; at 50.0 µM 99.4%
inactive: [1]; at 1.2 µM 2% | [1]; at 3.7 µM 2% | [1]; at 11.0 µM 2% | [1]; at 33.0 µM 4% | [1]; at 100.0 µM 52% | [2]; at 1.2 µM 1% | [2]; at 3.7 µM 1% | [2]; at 11.0 µM 3% | [2]; at 33.0 µM -1% | [2]; at 100.0 µM 30% | [3]; at 1.2 µM 4% | [3]; at 3.7 µM 5% | [3]; at 11.0 µM 8% | [3]; at 33.0 µM 23% | [3]; at 100.0 µM 29% | [4]; at 1.2 µM 0% | [4]; at 3.7 µM 1% | [4]; at 11.0 µM 0% | [4]; at 33.0 µM 15% | [4]; at 100.0 µM 47% | [5]; at 1.2 µM 1% | [5]; at 3.7 µM 0% | [5]; [17] -12% | [5]; at 11.0 µM 2% | [5]; at 33.0 µM 2% | [5]; [18] 10% | [5]; at 100.0 µM 31% | [6]; at 1.2 µM -4% | [6]; at 3.7 µM -2% | [6]; [17] -2% | [6]; at 11.0 µM -12% | [6]; at 33.0 µM 0% | [6]; [18] 10% | [6]; at 100.0 µM 68% | [7]; at 1.2 µM 0% | [7]; at 3.7 µM -3% | [7]; at 11.0 µM 0% | [7]; at 33.0 µM 1% | [7]; at 100.0 µM 56% | [8]; [17] 2% | [8]; [18] 28% | [9]; at 1.2 µM -6% | [9]; at 3.7 µM -8% | [9]; at 11.0 µM -5% | [9]; at 33.0 µM -12% | [9]; at 100.0 µM 37% | [10]; [17] -8% | [10]; [18] 14% | [11]; at 1.2 µM -5% | [11]; at 3.7 µM -5% | [11]; [17] -22% | [11]; at 11.0 µM -7% | [11]; at 33.0 µM -8% | [11]; [18] 22% | [11]; at 100.0 µM 64% | [12]; at 1.2 µM -1% | [12]; at 3.7 µM -2% | [12]; at 11.0 µM -2% | [12]; at 33.0 µM -2% | [12]; at 100.0 µM 32% | [13]; at 1.2 µM 1% | [13]; at 3.7 µM -2% | [13]; at 11.0 µM 2% | [13]; at 33.0 µM -1% | [13]; at 100.0 µM 35% | [14]; [17] -20% | [14]; [18] 55% | [15]; at 1.2 µM -1% | [15]; at 3.7 µM -3% | [15]; at 11.0 µM -12% | [15]; at 33.0 µM -2% | [15]; at 100.0 µM 45%

Cn1c(-c2ccc(/C=N\N3CCN(/N=C/c4ccc(-c5c[n+]6ccccc6n5C)cc4)CC3)cc2)c[n+]2ccccc12
active: [1]; at 100.0 µM 82% | [2]; at 100.0 µM 92% | [4]; at 100.0 µM 91% | [5]; [18] 94% | [5]; at 100.0 µM 91% | [6]; at 33.0 µM 78% | [6]; [18] 96% | [6]; at 100.0 µM 93% | [7]; at 100.0 µM 84% | [8]; [18] 95% | [8]; at 50.0 µM 72.4% | [9]; at 100.0 µM 86% | [11]; [18] 95% | [11]; at 50.0 µM 80.5% | [11]; at 100.0 µM 91% | [12]; at 33.0 µM 74% | [12]; at 100.0 µM 92% | [16]; at 100.0 µM 90% | [14]; [18] 94% | [14]; at 50.0 µM 84.3% | [15]; at 100.0 µM 87%
inactive: [1]; at 1.2 µM -56% | [1]; at 3.7 µM -61% | [1]; at 11.0 µM -48% | [1]; at 33.0 µM 23% | [2]; at 1.2 µM -9% | [2]; at 3.7 µM -13% | [2]; at 11.0 µM -4% | [2]; at 33.0 µM 28% | [3]; at 1.2 µM -36% | [3]; at 3.7 µM -26% | [3]; at 11.0 µM -27% | [3]; at 33.0 µM -9% | [3]; at 100.0 µM 6% | [4]; at 1.2 µM -30% | [4]; at 3.7 µM -10% | [4]; at 11.0 µM -27% | [4]; at 33.0 µM 38% | [5]; at 1.2 µM -15% | [5]; at 3.7 µM -16% | [5]; [17] -2% | [5]; at 11.0 µM -4% | [5]; at 33.0 µM 51% | [5]; at 50.0 µM 49% | [6]; at 1.2 µM -8% | [6]; at 3.7 µM -17% | [6]; [17] 15% | [6]; at 11.0 µM 11% | [6]; at 50.0 µM 25.4% | [7]; at 1.2 µM -31% | [7]; at 3.7 µM -36% | [7]; at 11.0 µM -16% | [7]; at 33.0 µM 17% | [8]; [17] 19% | [9]; at 1.2 µM -22% | [9]; at 3.7 µM -41% | [9]; at 11.0 µM -27% | [9]; at 33.0 µM 52% | [10]; [17] -5% | [10]; [18] 69% | [10]; at 50.0 µM 22.4% | [11]; at 1.2 µM -13% | [11]; at 3.7 µM 0% | [11]; [17] 19% | [11]; at 11.0 µM -2% | [11]; at 33.0 µM 54% | [12]; at 1.2 µM -50% | [12]; at 3.7 µM -36% | [12]; at 11.0 µM -37% | [16]; at 1.2 µM -20% | [16]; at 3.7 µM -33% | [16]; at 11.0 µM -17% | [16]; at 33.0 µM 65% | [14]; [17] 46% | [15]; at 1.2 µM -23% | [15]; at 3.7 µM -19% | [15]; at 11.0 µM -31% | [15]; at 33.0 µM 47%
